A number with no mark means an inactive call. Inconclusive results are not listed. Calls of active or inactive are those of the source. Unless noted, the call rests on the fitted dose curve; in most records, active means well fitted curve in the direction sought with a large enough effect; inconclusive means small, poorly fitted or top-dose-only effect, or another doubt; inactive means no such curve, though single readings can be large; an effect the other way counts as inactive or inconclusive. Some results are limits rather than exact numbers.

In experiment [1] the target is Glucocorticoid receptor (Homo sapiens) (UniProt P04150). The experiment is described as follows: GR-GFP Redistribution (AID 450;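 active means compounds whose dose series gives a full or clear partial fitted curve of increased nuclear translocation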; further: potency means the concentration at half of the fitted maximal effect).
The target is the same in experiment [2]. The experiment is described as follows: GR-EFC Redistribution (AID 451; calls by dose curve; further: potency means the concentration at half of the fitted maximal effect). The conditions noted are these: CHO-K1 GR-EFC translocation, beta-gal luminescence, 2 h. An outline of the steps: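 CHO-K1 cells expressing nuclear EA and GR-ED fragments of b-gal; compounds titrated up to 46 uM final, 2 h at 37 C. GR nuclear translocation read as complemented b-gal luminescence after 1 h RT detection.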

In experiment [3] the target is Mitogen-activated protein kinase 10 (Mus musculus) (UniProt Q61831). The experiment is described as follows: JNK3 AlphaScreen Assay (AID 530; active means well fitted curve in either direction with a large enough effect, not every such curve was filed as active;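 further: kinase came from lysate of stimulated human HepG2 cells; signal reports phosphorylation of biotinylated GST-cJun 1-79 at Ser73 with 10 µM ATP; on the % scale 0 is the no-effect control and ±100 the full control effect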). In short, it runs like this: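 qHTS format: compounds tested as titrations against IL-1beta/TNF-alpha-activated HepG2 lysate JNK3 with biotin-GST-cJun substrate and 10 uM ATP at room temperature. Loss of anti-phospho-cJun AlphaScreen signal indicates inhibition.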
In general terms: Bead proximity is the source of the signal in Alpha formats.

Experiment [4] concerns the target 3',5'-cyclic-AMP phosphodiesterase 4B (Homo sapiens) (UniProt Q07343). The experiment is described as follows: qHTS Assay for Inhibitors of PDE-IV (AID 607; active means well fitted activation curve with a large enough effect in the main read-out, with a control signal flat, not every such curve was filed as active; further: % of control where 0% means no effect). In short, it runs like this:
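The readout is membrane depolarisation from a cAMP-sensing CNG channel, detected with a potential dye at ex 535/em 590. Cells were HEK293-derived (endogenous PDE-IV) at 1000 cells/well, titrated up to 22.9 uM final.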
A general note: qHTS replaces the single test concentration by a dilution series.

Experiment [5] has as its target Cytochrome P450 2D6 (Homo sapiens) (UniProt P10635). The experiment is described as follows: qHTS Assay for Inhibitors and Substrates of Cytochrome P450 2D6 (AID 891).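 Further: luciferin methyl ether substrate demethylated by CYP2D6 with NADPH regeneration; on the % scale 0 is the no-effect control and ±100 the full control effect; nearly all actives have a fitted effect of over 60% in size.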 In short, it runs like this:
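Human CYP2D6 (5 nM) with 30 uM Luciferin-ME EGE (at Km) in 100 mM KPO4, compound preincubated 10 min, then NADPH regeneration system for 60 min at room temperature. Luciferin read by luminescence; normalized to 1.43 uM quinidine.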

Experiment [6] deals with ATP-dependent 6-phosphofructokinase (Trypanosoma brucei brucei) (UniProt O15648). The experiment is described as follows: qHTS Assay to Find Inhibitors of T. brucei phosphofructokinase: hit validation (AID 492961). Further: on the % scale 0 is the no-effect control and ±100 the full control effect. In short, it runs like this: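 Luminescence from ADP-Glo reports ADP generated as T. brucei PFK (1.25 nM) phosphorylates 0.5 mM fructose-6-phosphate using 0.1 mM ATP. Reactions ran 45 min at room temperature, pH 8.0.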

Experiment [7] addresses DNA dC->dU-editing enzyme APOBEC-3G (Homo sapiens) (UniProt Q9HC16). Kind of experiment: qHTS for inhibitors of Vif-A3G interactions: Validation (AID 588379). Further: 0% is about no effect. In short, it runs like this: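 HeLa cells stably expressing Vif and A3G-eYFP, 700 cells/well, incubated overnight at 37 deg C, then exposed to compound overnight at 37 deg C. Inhibition of Vif-mediated degradation read as increased yellow fluorescence (Ex 488/Em 500-530) by laser-scanning cytometry.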

Experiment [8] deals with Luciferin 4-monooxygenase (Photinus pyralis) (UniProt P08659). The experiment is described as follows: Biochemical firefly luciferase enzyme assay for NPC (AID 624030).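 Further: purified P. pyralis luciferase at 10 nM with luciferin and ATP substrate; 0% = DMSO and -100% = full luciferase inhibition by PTC124 control; nearly all actives have a fitted effect of over 70% in size.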 An outline of the steps:
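Purified P. pyralis luciferase at 10 nM in 50 mM Tris Acetate (final), luminescence read within 5 minutes of enzyme addition to compounds. Activity normalised to PTC124 versus DMSO; concentration-response curves classed by r2, magnitude and activity.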

Experiment [9] can be described thus: S16 Schwann cell viability assay (CellTiter-Glo assay) (AID 624031).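 Further: native untransfected S16 rat Schwann cells; plate controls were DMSO-treated cells for no effect and cell-free wells for full effect; nearly all actives have a fitted effect of over 70% in size.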 An outline of the steps:
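Counter-screen for cytotoxicity: parental S16 rat Schwann cells lacking the PMP22 reporters, treated 24 h with compound, viability from cellular ATP by CellTiter-Glo luminescence, normalized to DMSO (0%) and no-cell wells.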
In general terms: ATP-based viability assays read luminescence as a measure of living cells.

Experiment [10] can be described thus: S16 Schwann cell PMP22 intronic element firefly luciferase assay (AID 624032).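 Further: plate controls were DMSO for no effect and PTC124 positive control mean for full effect; nearly all actives have a fitted effect of over 30% in size.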 In short, it runs like this:
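Rat S16 Schwann cells stably carrying firefly luciferase driven by a PMP22 intronic element, in 10% FBS, treated 24 h at 37 C. ONE-Glo luminescence normalized to PTC124 control and DMSO (0%); curves classed by r2, magnitude and activity.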

Experiment [11] in a line: S16 Schwann cell PMP22 intronic element beta-lactamase assay (AID 624044; calls by dose curve;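 further: 0% = DMSO and -100% = potassium clavulanate positive control; nearly all actives have a fitted effect of over 15% in size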). The conditions noted are these: S16 rat Schwann cells, PMP22 element beta-lactamase FRET, 24 h; ratio activity, negative = inhibition: at 38.3 µM (top of the series). An outline of the steps:
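Rat S16 Schwann cells with beta-Lac driven by a PMP22 intronic element, compound-treated 24 h at 37 °C. LiveBLAzer FRET B/G read: 460 nm normalized to potassium clavulanate vs DMSO; 535 nm FRET as viability; concentration-effect curves classified.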

Experiment [12] in a line: qHTS profiling for inhibitors of Plasmodium falciparum proliferation (AID 504749). Further: nearly all actives have a fitted effect of over 60% in size. Further: potency means the concentration at half of the fitted maximal effect.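 On activity, negative = inhibition: 0% = DMSO vehicle and full inhibition = artemisinin control.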 The settings on record: P. falciparum in erythrocytes, SYBR Green DNA, 72 h, at 28.7 µM (top of the series). An outline of the steps: (§1)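 Readout was DNA-dye fluorescence from lysed cultures, ex 485/em 535 nm. Parasitized red cells had grown 72 h with compound; data scaled between 0.29 uM artemisinin and DMSO wells and corrected using vehicle-only plates.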

Experiment [13] has as its system 3D7. The experiment is described as above. The conditions noted are these: P. falciparum in erythrocytes, SYBR Green DNA, 72 h; series mostly up to 28.7 µM. In short, it runs like this: as §1
For experiment [14], the system named is C2A. The experiment is described as above. The settings on record: P. falciparum in erythrocytes, SYBR Green DNA, 72 h; series mostly up to 28.7 µM. In short, it runs like this: as §1
In experiment [15] the test system is CP191. Described as above. The settings on record: P. falciparum in erythrocytes, SYBR Green DNA, 72 h; series mostly up to 28.7 µM. In short, it runs like this: as §1
In experiment [16] the test system is CP192. Described as above. The conditions noted are these: P. falciparum in erythrocytes, SYBR Green DNA, 72 h; series mostly up to 28.7 µM. In short, it runs like this:
as §1

In experiment [17] the test system is CP217. The experiment is described as above. The settings on record: P. falciparum in erythrocytes, SYBR Green DNA, 72 h; series mostly up to 28.7 µM. An outline of the steps: as §1
Experiment [18] has as its system CP237. Described as above. The conditions noted are these: P. falciparum in erythrocytes, SYBR Green DNA, 72 h; series mostly up to 28.7 µM. An outline of the steps:
as §1

The test system of experiment [19] is CP250. Described as above. The settings on record: P. falciparum in erythrocytes, SYBR Green DNA, 72 h; series mostly up to 28.7 µM. An outline of the steps: as §1
Experiment [20] has as its system CP256. Described as above. The conditions noted are these: P. falciparum in erythrocytes, SYBR Green DNA, 72 h; series mostly up to 28.7 µM. In short, it runs like this:
as §1

Experiment [21] concerns CP262. The description is as above. The conditions noted are these: P. falciparum in erythrocytes, SYBR Green DNA, 72 h; series mostly up to 28.7 µM. In short, it runs like this:
as §1

Experiment [22] concerns CP268. The description is as above. The settings on record: P. falciparum in erythrocytes, SYBR Green DNA, 72 h; series mostly up to 28.7 µM. In short, it runs like this: as §1
In experiment [23] the test system is CP269. The experiment is described as above. The conditions noted are these: P. falciparum in erythrocytes, SYBR Green DNA, 72 h; series mostly up to 28.7 µM. An outline of the steps:
as §1

The test system of experiment [24] is CP297. The experiment is described as above. The conditions noted are these: P. falciparum in erythrocytes, SYBR Green DNA, 72 h; series mostly up to 28.7 µM. An outline of the steps:
as §1

Experiment [25] concerns CP315. Described as above. The settings on record: P. falciparum in erythrocytes, SYBR Green DNA, 72 h; series mostly up to 28.7 µM. An outline of the steps: as §1
Experiment [26] relates to CP329. The experiment is described as above. The conditions noted are these: P. falciparum in erythrocytes, SYBR Green DNA, 72 h; series mostly up to 28.7 µM. In short, it runs like this:
as §1

The subject of experiment [27] is DIV14. Described as above. The settings on record: P. falciparum in erythrocytes, SYBR Green DNA, 72 h; series mostly up to 28.7 µM. An outline of the steps: as §1
For experiment [28], the system named is DIV17. The experiment is described as above. The settings on record: P. falciparum in erythrocytes, SYBR Green DNA, 72 h; series mostly up to 28.7 µM. In short, it runs like this: as §1
Experiment [29] has as its system Dd2. The experiment is described as above. The settings on record: P. falciparum in erythrocytes, SYBR Green DNA, 72 h; series mostly up to 28.7 µM. An outline of the steps: as §1
Experiment [30] has as its system ECU. The description is as above. The conditions noted are these: P. falciparum in erythrocytes, SYBR Green DNA, 72 h; series mostly up to 28.7 µM. In short, it runs like this: as §1
The test system of experiment [31] is FAB9. Described as above. The conditions noted are these: P. falciparum in erythrocytes, SYBR Green DNA, 72 h; series mostly up to 28.7 µM. In short, it runs like this:
as §1

Experiment [32] concerns GB4. Described as above. The settings on record: P. falciparum in erythrocytes, SYBR Green DNA, 72 h; series mostly up to 28.7 µM. In short, it runs like this: as §1
Experiment [33] concerns HB3. Described as above. The conditions noted are these: P. falciparum in erythrocytes, SYBR Green DNA, 72 h; series mostly up to 28.7 µM. In short, it runs like this: as §1
Experiment [34] relates to JCK. The experiment is described as above. The conditions noted are these: P. falciparum in erythrocytes, SYBR Green DNA, 72 h; series mostly up to 28.7 µM. An outline of the steps:
as §1

The subject of experiment [35] is PAD. Described as above. The conditions noted are these: P. falciparum in erythrocytes, SYBR Green DNA, 72 h; series mostly up to 28.7 µM. In short, it runs like this:
as §1

Experiment [36] deals with PC49. The description is as above. The settings on record: P. falciparum in erythrocytes, SYBR Green DNA, 72 h; series mostly up to 28.7 µM. An outline of the steps:
as §1

Experiment [37] concerns TAB113. Described as above. The conditions noted are these: P. falciparum in erythrocytes, SYBR Green DNA, 72 h; series mostly up to 28.7 µM. An outline of the steps: as §1
Experiment [38] concerns W2. The description is as above. The settings on record: P. falciparum in erythrocytes, SYBR Green DNA, 72 h; series mostly up to 28.7 µM. In short, it runs like this:
as §1

Sequence of Glucocorticoid receptor (Homo sapiens) (P04150 whole entry, looked up, the tested form may be a part): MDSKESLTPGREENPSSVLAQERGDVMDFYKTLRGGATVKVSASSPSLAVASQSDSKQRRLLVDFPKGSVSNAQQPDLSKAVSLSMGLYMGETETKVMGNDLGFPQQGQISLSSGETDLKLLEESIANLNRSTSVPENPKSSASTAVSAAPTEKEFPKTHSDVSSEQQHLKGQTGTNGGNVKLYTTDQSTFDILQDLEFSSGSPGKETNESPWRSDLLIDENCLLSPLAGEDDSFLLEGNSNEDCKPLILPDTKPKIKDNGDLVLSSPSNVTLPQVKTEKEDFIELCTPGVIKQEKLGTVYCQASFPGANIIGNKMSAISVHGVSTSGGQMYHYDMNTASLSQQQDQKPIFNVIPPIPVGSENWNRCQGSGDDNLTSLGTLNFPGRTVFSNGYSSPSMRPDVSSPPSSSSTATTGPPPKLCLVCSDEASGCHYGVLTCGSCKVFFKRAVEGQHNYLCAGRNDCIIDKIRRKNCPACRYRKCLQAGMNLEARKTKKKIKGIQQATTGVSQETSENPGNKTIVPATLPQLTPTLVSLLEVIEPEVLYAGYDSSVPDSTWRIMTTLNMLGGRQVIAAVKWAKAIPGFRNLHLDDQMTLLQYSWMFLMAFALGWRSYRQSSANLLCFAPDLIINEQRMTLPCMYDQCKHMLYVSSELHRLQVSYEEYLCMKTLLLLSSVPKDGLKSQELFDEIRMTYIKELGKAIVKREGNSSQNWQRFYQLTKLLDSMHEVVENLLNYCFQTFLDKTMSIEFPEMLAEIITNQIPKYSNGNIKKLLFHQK
Sequence of DNA dC->dU-editing enzyme APOBEC-3G (Homo sapiens) (Q9HC16 whole entry, looked up): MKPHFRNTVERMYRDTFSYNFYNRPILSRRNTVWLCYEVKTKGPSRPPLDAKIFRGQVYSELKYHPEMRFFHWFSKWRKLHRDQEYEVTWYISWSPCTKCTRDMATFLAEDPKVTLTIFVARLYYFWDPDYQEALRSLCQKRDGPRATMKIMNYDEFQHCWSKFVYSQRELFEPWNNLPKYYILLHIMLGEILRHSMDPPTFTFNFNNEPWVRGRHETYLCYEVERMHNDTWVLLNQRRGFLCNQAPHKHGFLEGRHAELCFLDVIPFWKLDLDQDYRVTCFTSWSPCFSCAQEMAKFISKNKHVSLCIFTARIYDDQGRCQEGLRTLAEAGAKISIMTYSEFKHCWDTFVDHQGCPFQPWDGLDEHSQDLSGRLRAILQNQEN
Sequence of Cytochrome P450 2D6 (Homo sapiens) (P10635 whole entry, looked up): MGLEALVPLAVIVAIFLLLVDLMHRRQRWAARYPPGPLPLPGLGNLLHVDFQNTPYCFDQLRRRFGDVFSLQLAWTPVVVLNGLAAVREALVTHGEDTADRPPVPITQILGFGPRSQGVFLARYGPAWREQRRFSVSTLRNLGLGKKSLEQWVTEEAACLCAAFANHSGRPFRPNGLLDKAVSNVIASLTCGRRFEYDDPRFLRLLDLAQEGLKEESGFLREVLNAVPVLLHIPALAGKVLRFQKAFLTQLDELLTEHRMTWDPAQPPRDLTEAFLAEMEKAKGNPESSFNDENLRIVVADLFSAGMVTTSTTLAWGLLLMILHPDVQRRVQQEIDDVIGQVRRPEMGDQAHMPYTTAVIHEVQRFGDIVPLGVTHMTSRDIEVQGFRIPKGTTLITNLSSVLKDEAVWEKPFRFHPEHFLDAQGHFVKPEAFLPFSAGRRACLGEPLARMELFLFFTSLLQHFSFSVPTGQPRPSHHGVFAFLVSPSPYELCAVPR
Sequence of Luciferin 4-monooxygenase (Photinus pyralis) (P08659 whole entry, looked up): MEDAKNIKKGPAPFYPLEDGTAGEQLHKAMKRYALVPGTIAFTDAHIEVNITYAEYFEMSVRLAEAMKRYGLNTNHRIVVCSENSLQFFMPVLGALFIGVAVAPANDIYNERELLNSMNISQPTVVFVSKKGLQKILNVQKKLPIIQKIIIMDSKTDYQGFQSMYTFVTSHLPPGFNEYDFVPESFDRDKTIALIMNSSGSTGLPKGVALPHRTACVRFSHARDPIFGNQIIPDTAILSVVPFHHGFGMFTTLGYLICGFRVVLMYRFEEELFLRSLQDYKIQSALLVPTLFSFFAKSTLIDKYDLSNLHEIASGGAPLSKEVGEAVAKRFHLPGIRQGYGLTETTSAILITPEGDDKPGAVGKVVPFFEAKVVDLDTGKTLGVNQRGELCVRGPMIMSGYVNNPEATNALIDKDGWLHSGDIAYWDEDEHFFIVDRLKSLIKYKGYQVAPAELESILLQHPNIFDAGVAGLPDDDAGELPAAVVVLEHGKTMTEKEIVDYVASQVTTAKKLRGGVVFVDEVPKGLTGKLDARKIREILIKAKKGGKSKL
Sequence of ATP-dependent 6-phosphofructokinase (Trypanosoma brucei brucei) (O15648 whole entry, looked up): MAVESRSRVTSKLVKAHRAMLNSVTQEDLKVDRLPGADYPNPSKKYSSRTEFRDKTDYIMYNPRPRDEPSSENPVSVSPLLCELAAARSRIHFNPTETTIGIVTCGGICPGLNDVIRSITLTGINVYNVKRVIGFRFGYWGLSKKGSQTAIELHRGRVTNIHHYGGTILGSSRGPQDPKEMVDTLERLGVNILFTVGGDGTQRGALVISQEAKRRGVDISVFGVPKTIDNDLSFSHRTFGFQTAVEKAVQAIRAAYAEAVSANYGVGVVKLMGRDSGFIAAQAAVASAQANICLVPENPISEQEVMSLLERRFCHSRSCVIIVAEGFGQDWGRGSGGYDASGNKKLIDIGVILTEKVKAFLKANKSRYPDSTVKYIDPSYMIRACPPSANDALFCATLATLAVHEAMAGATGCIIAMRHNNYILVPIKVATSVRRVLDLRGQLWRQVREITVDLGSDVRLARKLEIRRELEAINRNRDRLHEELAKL
Sequence of 3',5'-cyclic-AMP phosphodiesterase 4B (Homo sapiens) (Q07343 whole entry, looked up): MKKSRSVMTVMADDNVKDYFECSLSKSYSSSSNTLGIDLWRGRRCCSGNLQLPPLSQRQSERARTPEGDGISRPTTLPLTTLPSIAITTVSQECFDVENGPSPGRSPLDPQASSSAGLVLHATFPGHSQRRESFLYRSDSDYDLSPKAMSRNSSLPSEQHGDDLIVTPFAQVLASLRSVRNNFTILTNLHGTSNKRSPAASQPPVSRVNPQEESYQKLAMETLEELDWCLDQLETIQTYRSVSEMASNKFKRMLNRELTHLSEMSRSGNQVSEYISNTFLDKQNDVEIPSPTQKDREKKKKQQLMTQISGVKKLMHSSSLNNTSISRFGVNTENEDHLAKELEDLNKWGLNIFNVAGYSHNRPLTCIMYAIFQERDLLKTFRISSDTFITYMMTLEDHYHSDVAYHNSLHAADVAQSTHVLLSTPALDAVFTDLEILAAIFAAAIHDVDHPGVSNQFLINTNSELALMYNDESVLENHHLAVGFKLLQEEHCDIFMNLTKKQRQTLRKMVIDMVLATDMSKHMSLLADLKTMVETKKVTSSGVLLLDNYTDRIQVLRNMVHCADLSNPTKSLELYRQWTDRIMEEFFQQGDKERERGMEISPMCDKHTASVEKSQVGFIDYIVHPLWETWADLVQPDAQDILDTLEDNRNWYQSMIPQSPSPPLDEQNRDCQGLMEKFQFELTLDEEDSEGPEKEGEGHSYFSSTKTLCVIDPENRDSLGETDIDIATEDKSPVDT

With `COc1ccc(C(=O)[C@H]2[C@H]3[C@@H](C(=O)[C@@H]4OC[C@H]3O4)[C@H]3C=Cc4ccccc4N32)c(OC)c1`, the Potency in experiment [1] and in experiment [2] was > 46 µM each time. For the same molecule, the Potency entry in experiment [3], in experiment [4] and in experiment [5] was “inactive” throughout.

For `C[C@@](Cc1ccccc1)(NC(=O)CN)c1ccccc1`, the Potency in [1] was > 46 µM; in experiment [2], > 46 µM; in experiment [18], 5.62 µM (active); in experiment [24], 9.53 µM (active); in [27], 3.79 µM (active); in experiment [28], 4.78 µM (active). In addition, the Potency was 12.6 µM (active) in experiment [29], 8.49 µM (active) in experiment [32], 3.55 µM (active) in experiment [36] and 3.79 µM (active) in experiment [38]. Further, the Potency entry in experiment [3], in [6], in [8], in experiment [9], in [10] and in [11] was “inactive” throughout. Also, the Potency result in experiment [13], in [14], in experiment [15], in experiment [16], in [17] and in experiment [19] was “inactive” each time. Besides, the Potency entry in experiment [20], in [21], in [22], in [23], in experiment [25] and in [26] was “inactive” throughout. Besides, the Potency entry in [30], in experiment [31], in experiment [33], in [34], in [35] and in experiment [37] was “inactive” each time. The result in experiment [7] was inactive. Moreover, the activity, negative = inhibition was 17.9% in experiment [12] (parasite line A) and 2.96% in [12] (parasite line B).
